Records with an inconclusive call do not appear. Entries that show only a call come without a potency. Calls of active or inactive are those of the source. The call rests on the fitted dose curve; in most records, active means well fitted inhibition curve with a large enough effect; inconclusive means small, poorly fitted or top-dose-only effect; inactive means no such curve, though single readings can be large or run the other way.
Potency means the concentration at half of the fitted maximal effect.

Sequence of N-terminal Xaa-Pro-Lys N-methyltransferase 1 (Homo sapiens) (Q9BV86 whole entry, looked up): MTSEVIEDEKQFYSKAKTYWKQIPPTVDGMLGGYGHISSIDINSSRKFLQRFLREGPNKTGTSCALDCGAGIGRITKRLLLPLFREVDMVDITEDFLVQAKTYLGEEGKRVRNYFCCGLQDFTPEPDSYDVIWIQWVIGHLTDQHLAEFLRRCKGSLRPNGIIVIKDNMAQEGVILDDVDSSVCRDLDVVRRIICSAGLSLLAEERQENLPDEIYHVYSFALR

The experiment has as its target N-terminal Xaa-Pro-Lys N-methyltransferase 1 (Homo sapiens) (UniProt Q9BV86). Description: qHTS Assay for Inhibitors of N-terminal methyltransferase 1 (NTMT1): MTaseGlo Assay Confirmatory Screen, Round 1. The following applies: Recombinant NTMT1, MTase-Glo SAH luminescence; series mostly up to 57.1 µM. The method in brief: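 Luminescence from MTase-Glo conversion of SAH to ATP measured activity after a 30 min RT reaction with 1 µM SPKRIA substrate, 100 µM SAM and 125 nM enzyme. Normalization used no-enzyme and DMSO controls, followed by Hill fitting.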
(In general: qHTS replaces the single test concentration by a dilution series.)
In the case of `Nc1nc2c(ncn2[C@@H]2O[C@H](CO)[C@@H](O)[C@H]2O)c(=O)[nH]1`, the Potency result is “inactive”. For the compound `COc1cc2nc(N3CCOCC3)nc(NC3CCN(C)CC3)c2cc1OC`, the Potency entry is “inactive”.

On to `COc1cc2nc(N3CCN(C)CC3)nc(NC3CCCCC3)c2cc1OC`, for which the Potency result is “inactive”. On to `COC(=O)c1ccc2c(c1)nc(NC(=O)c1ccccc1)n2CCCc1ccccc1`, for which the Potency entry is “inactive”.

`CNC(=O)[C@H]1O[C@@H](n2cnc3c(N)ncnc32)[C@H](O)[C@@H]1O`: the Potency entry was “inactive”. `COc1cc2nc(N3CCN(C)CC3)nc(NC3CC3)c2cc1OC`: the Potency result was “inactive”. For the compound `Nc1nc(Cl)nc2c1ncn2[C@@H]1O[C@H](COP(=O)(O)OP(=O)(O)OP(=O)(O)O)C(O)[C@H]1O` (some centres not stated), the Potency result is “inactive”. `COc1cc2nc(N3CCN(C)CC3)nc(N3CCOCC3)c2cc1OC`: the Potency result was “inactive”. With `CCN1CCN(c2nc(NC3CC3)c3cc(OC)c(OC)cc3n2)CC1`, the Potency entry is “inactive”. For `COc1cc2c(NC3CCN(C)CC3)nc(N3CCCCC3)nc2cc1OCCOCCN(C)C` the value was “inactive”; for `COC1C(O)C(CO)OC1n1cnc2c(NC3CCCCC3)ncnc21` (configuration not stated), “inactive”; for `CCCN(C)CCCOc1cc2nc(N3CCCN(C)CC3)nc(NC3CCN(C)CC3)c2cc1OC`, “inactive”. Turning to `COc1cc2nc(N3CCOCC3)nc(NC3CC3)c2cc1OC`, the Potency entry was “inactive”. Regarding `COc1cc2nc(N3CCN(C)CC3)nc(NCCCN(C)C)c2cc1OC`, the Potency result is “inactive”. Regarding `COc1cc2nc(N3CCN(C)CC3)nc(N3CCN(C(C)=O)CC3)c2cc1OC`, the Potency entry was “inactive”.

With `COc1cc2nc(N3CCCN(C)CC3)nc(NC3CCN(C)C3)c2cc1OC` (configuration not stated), the Potency result was “inactive”.

As to `N#Cc1ccc(COC[C@H]2O[C@@H](n3c(NCc4ccc(Cl)c(Cl)c4)nc4c(N)ncnc43)[C@@H](O)[C@@H]2O)cc1`, the Potency entry was “inactive”. For `CNC(=O)[C@H]1O[C@H](n2cnc3c(NCc4cccc(I)c4)nc(Cl)nc32)[C@@H](O)[C@@H]1O` the value was “inactive”. For the compound `COc1cc2c(NC3CCN(C)CC3)nc(N3CCCN(C)CC3)nc2cc1OCCOCCN(C)C`, the Potency result was “inactive”. For `COc1cc2nc(N3CCN(C)CC3)nc(NC3CCCC3)c2cc1OC` the value was “inactive”; for `COc1cc2nc(N3CCCN(C)CC3)nc(N3CCN(C)CC3)c2cc1OC`, “inactive”; for `COc1cc2c(NC3CCN(C)CC3)nc(N3CCCCC3)nc2cc1OCCOCCN1CCCC1`, “inactive”.

On to `CCCC(=O)Nc1ncnc2c1ncn2[C@@H]1O[C@@H]2COP(=O)(O)O[C@H]2[C@H]1OC(=O)CCC`, for which the Potency entry was “inactive”. For `COc1cc2nc(N3CCCN(C)CC3)nc(NC3CC3)c2cc1OC` the value was “inactive”.

For `COc1cc2c(NC3CCN(C)CC3)nc(N3CCCN(C)CC3)nc2cc1OCCCN1CCCC1`, the Potency result is “inactive”. With `COc1cc2nc(N3CCN(C)CC3)nc(NC(C)C)c2cc1OC`, the Potency result was “inactive”. In the case of `COc1cc2c(NC3CCN(C)CC3)nc(N3CCCN(C)CC3)nc2cc1OCCCCN`, the Potency was 15.3 µM (active). Regarding `CCN(c1cc(C#CCN2CCOCC2)cc(C(=O)NCc2c(C)cc(C)[nH]c2=O)c1C)C1CCC(N(C)CCOC)CC1` (configuration not stated), the Potency result was “inactive”. For `Nc1nc(F)nc2c1ncn2[C@@H]1O[C@H](CO)[C@@H](O)[C@@H]1O`, the Potency entry was “inactive”. Take `Nc1ncnc2c1ncn2[C@@H]1O[C@H](COP(=O)(O)OP(=O)(O)OP(=O)(O)OP(=O)(O)OC[C@@H]2O[C@H](n3cnc4c(N)ncnc43)[C@@H](O)C2O)C(O)[C@H]1O` (some centres not stated): the Potency result was “inactive”.

`Nc1ncnc2c1ncn2[C@@H]1O[C@H](C[C@@H](N)CC[C@H](N)C(=O)O)[C@@H](O)[C@H]1O`: the Potency entry is “inactive”. Take `Nc1ncnc2c1[nH]c(=O)n2C1CC(O)C(CO)O1` (configuration not stated): the Potency entry is “inactive”.

With `COc1cc2nc(N3CCN(C(C)=O)CC3)nc(NC3CC3)c2cc1OC`, the Potency entry was “inactive”. Take `Nc1nc(Cl)nc2c1ncn2[C@@H]1O[C@H](CO)[C@@H](O)[C@H]1O`: the Potency result was “inactive”. For `CNc1ncnc2c1ncn2[C@@H]1O[C@H](CO)[C@@H](O)[C@@H]1O`, the Potency result was “inactive”. Consider `CNc1nc(N2CCN(C)CC2)nc2cc(OC)c(OC)cc12`, for which the Potency result was “inactive”. For `COc1cc2nc(NC3CCN(C)CC3)nc(N3CCCN(C)CC3)c2cc1OC`, the Potency entry is “inactive”.
